Test results reported in PubChem BioAssay AID763 (NMMLSC, 2007).

These compounds were tested against fMet-Leu-Phe receptor (Homo sapiens) (UniProt P21462) (assay: FPR1 fluorescent ligand binding inhibitors, SAR follow-up, selectivity assay for FPRL1 ligand SAR project, cell-based, single concentration (AID 763)). Settings: FPR1-expressing cells, active compounds read high; at 5.4 µM unless noted; call rule not given here.
Chain of fMet-Leu-Phe receptor (Homo sapiens) (P21462 whole entry, looked up): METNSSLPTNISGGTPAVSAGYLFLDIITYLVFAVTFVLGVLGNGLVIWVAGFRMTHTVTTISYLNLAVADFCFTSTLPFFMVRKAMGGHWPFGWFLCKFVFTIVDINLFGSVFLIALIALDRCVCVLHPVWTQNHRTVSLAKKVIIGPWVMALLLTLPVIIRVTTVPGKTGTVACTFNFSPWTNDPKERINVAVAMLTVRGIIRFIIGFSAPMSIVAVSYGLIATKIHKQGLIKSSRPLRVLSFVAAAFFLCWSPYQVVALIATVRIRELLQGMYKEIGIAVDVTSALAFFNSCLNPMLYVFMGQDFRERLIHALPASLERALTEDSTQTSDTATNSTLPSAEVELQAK

inhibition, inactive:
COc1ccc(-c2cn3cccnc3n2)cc1NC(=O)c1cccc(C)c1 -4.1% [at 6.2 µM], Fc1ccc(-c2cc(C(F)(F)F)nc(N3CCN(c4ccccc4)CC3)n2)cc1 -1% [at 5.5 µM], COc1ccccc1-c1cc(C(F)(F)F)nc(N2CCN(C)CC2)n1 5% [at 6.3 µM], COc1cccc(-c2cc(C(F)(F)F)nc(N3CCN(C(c4ccccc4)c4ccccc4)CC3)n2)c1 2.6% [at 4.4 µM], COc1ccc(-c2cc(C(F)(F)F)nc(N3CCN(Cc4ccccc4)CC3)n2)cc1OC 4.7% [at 4.9 µM], O=C(C1CCCCC1)N1CCN(c2nc(-c3ccccc3Cl)c3cc(Br)ccc3n2)CC1 3.4% [at 4.3 µM], CC(C)(C)OC(=O)N1CCN(c2nc(-c3ccccc3Cl)c3cc(Br)ccc3n2)CC1 8.5% [at 4.4 µM], O=C(c1ccccc1Cl)N1CCN(c2nc(-c3ccccc3)c3cc(Cl)ccc3n2)CC1 -3.1% [at 4.8 µM], COc1cccc(-c2cc(C(F)(F)F)nc(N3CCN(C)CC3)n2)c1 1.9% [at 6.3 µM], O=C(O)CCC(=O)N1CCN(c2nc(-c3ccccc3Cl)c3cc(Br)ccc3n2)CC1 2.5% [at 4.4 µM], COc1ccc(-c2cn3cccnc3n2)cc1NC(=O)c1ccc(C)c(C)c1 -2.6% [at 6 µM], CCCCOc1ccc(C(=O)Nc2cc(-c3cn4cccnc4n3)ccc2OC)cc1 2.6% [at 5.3 µM]
